Data on four compounds can be found in PubChem BioAssay (NCI).

The panel holds about 83,000 compounds, 20% with a hit somewhere; the sample as a whole holds those more often.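 Assay: single dose, 48 h. Readout: percent growth (0 = no net growth; negative = cell death). Active: <10.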 The source made the active and inactive calls.

The subject of the assay is MDA-MB-468 breast. The experiment in a line: NCI-60 one-dose screen, 48 h (100 = growth as untreated, 0 = no growth, -100 = all killed). The following applies: 10 µM unless noted.
For `COc1ccccc1/C=C1\COc2ccc(O)cc2C1=O`, the growth is 68.7% (inactive).

Turning to `COc1ccc2c(c1)c(-c1nc(-c3cn(C)c4ccncc34)cs1)cn2C`, the growth was -28.4% (active).

In the case of `COc1ccc(NC(=O)c2sc3nc4c(cc3c2N)CCCC4)cc1`, the growth is 13.6% (inactive).

`C/C(=C\CCc1ccoc1)CC/C=C(\C)CCCN1CCSCC1`: the growth is 22.6% (inactive).
